54 compounds from PubChem BioAssay (Tox21) can be followed below.

Values joined by “and” are separate entries in the source; they are usually repeats but may differ in a detail not shown here. Equal values may be shown once. Inconclusive results are not listed. Active and inactive are the calls of the source. Calls come from the whole dose curve; as a rule, active = well fitted cell-killing curve with a large enough effect in the repeat runs; inconclusive = weak or mixed curves, or effect the other way; inactive = flat fitted curve, though single readings scatter.

Assay [1] is described as follows: cAMP Responsive Elements (CRE) small molecule antagonists, cell-based qHTS assay: qHTS cell viability counter screen (AID 2060913). Note: nearly all actives have a fitted effect of over 40% in size. The procedure, abridged: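 Cytotoxicity read in the same wells as the CRE-bla HEK293T antagonist assay: after 3 h compound with 0.25 uM NKH477 final and 2 h beta-lactamase substrate, CellTiter-Glo luminescence measured.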
Assay [2] in a line: cAMP Responsive Elements (CRE) small molecule agonists, cell-based qHTS assay: qHTS cell viability counter screen (AID 2060914). Note: nearly all actives have a fitted effect of over 50% in size. The procedure, abridged:
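Cells are seeded and incubated 18 h, treated with compounds in DMSO for 3 h, read for the bla reporter, then given CellTiter-Glo; luminescence is measured after 30 min at room temperature.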
Potency is the fitted concentration of half-maximal effect.

For the compound `O=C(N[C@H]1N=C(c2ccccc2F)c2cccc3c2N(CC3)C1=O)c1cc2ccccc2[nH]1`, the Potency result in assay [1] and in assay [2] was “inactive” throughout.

As for `O=[N+]([O-])c1ccc(CBr)cc1`, the Potency result in assay [1] and in assay [2] was “inactive” in each case.

Regarding `CCCCCCOC(=O)c1ccccc1C(=O)OCCCCCC`, the Potency result in assay [1] and in assay [2] was “inactive” each time.

On to `O=C(CCCN1CCC2(CC1)C(=O)NCN2c1ccccc1)c1ccc(F)cc1`, for which the Potency result in assay [1] and in assay [2] was “inactive” throughout.

As to `c1cncc([C@@H]2CCCCN2)c1`, the Potency result in assay [1] and in assay [2] was “inactive” each time.

For the compound `COP(=O)(OC)OC`, the Potency entry in assay [1] and in assay [2] was “inactive” throughout.

Consider `CC1(C)[C@H](C(=O)O[C@H](C#N)c2cccc(Oc3ccccc3)c2)[C@@H]1C=C(Br)Br`, for which the Potency result in assay [1] and in assay [2] was “inactive” throughout.

For `COc1cc(OC)nc(Oc2cccc(Oc3nc(OC)cc(OC)n3)c2C(=O)O)n1`, the Potency result in assay [1] and in assay [2] was “inactive” in each case.

For `O=C(NC(=O)c1c(F)cccc1F)Nc1cc(Cl)c(Oc2ncc(C(F)(F)F)cc2Cl)c(Cl)c1`, the Potency result in assay [1] and in assay [2] was “inactive” in each case.

Turning to `CCOP(=S)(OCC)SCCS(=O)(=O)CC`, the Potency result in assay [1] and in assay [2] was “inactive” throughout.

For `CNN`, the Potency result in assay [1] and in assay [2] was “inactive” throughout.

Take `COC(=O)C(C)N(C(=O)c1ccco1)c1c(C)cccc1C` (stereo not drawn): the Potency result in assay [1] and in assay [2] was “inactive” each time.

`OCC1CO1` (stereo not drawn): the Potency entry in assay [1] and in assay [2] was “inactive” in each case.

Consider `Nc1cc(Cl)cc(Cl)c1`, for which the Potency result in assay [1] and in assay [2] was “inactive” in each case.

Turning to `CCC1(CC)C(=O)C=CNC1=O`, the Potency result in assay [1] and in assay [2] was “inactive” each time.

In the case of `COc1cc(Cl)c(OC)cc1Cl`, the Potency result in assay [1] and in assay [2] was “inactive” throughout.

As for `O=S(=O)(Oc1ccc(Cl)cc1)c1ccc(Cl)cc1`, the Potency entry in assay [1] and in assay [2] was “inactive” throughout.

As to `[C-]1=CC=CC1.[Cl][Zr+2][Cl].c1cc[cH-]c1`, the Potency entry in assay [1] and in assay [2] was “inactive” in each case.

On to `O=C1CC(=O)NC(=O)N1`, for which the Potency result in assay [1] and in assay [2] was “inactive” throughout.

Take `CC(=O)CC(c1ccc(Cl)cc1)c1c(O)c2ccccc2oc1=O` (stereo not drawn): the Potency entry in assay [1] and in assay [2] was “inactive” in each case.

On to `C=CC(=O)NC(C)(C)CC(C)=O`, for which the Potency entry in assay [1] and in assay [2] was “inactive” in each case.

Take `CCCC[N+]1(C)CCCCC1`: the Potency result in assay [1] and in assay [2] was “inactive” each time.

For the compound `CCCN1CCC[C@@H]2Cc3nc(N)ncc3C[C@H]21`, the Potency result in assay [1] and in assay [2] was “inactive” throughout.

Regarding `C#CC(O)(C=CCl)CC` (stereo not drawn), the Potency result in assay [1] and in assay [2] was “inactive” each time.

As to `CCOC(=O)c1ccccc1S(=O)(=O)NC(=O)Nc1nc(Cl)cc(OC)n1`, the Potency entry in assay [1] and in assay [2] was “inactive” throughout.

Consider `CCCN(CC1CC1)c1c([N+](=O)[O-])cc(C(F)(F)F)cc1[N+](=O)[O-]`, for which the Potency result in assay [1] and in assay [2] was “inactive” in each case.

Regarding `CN(C)NC(=O)CCC(=O)O`, the Potency result in assay [1] and in assay [2] was “inactive” each time.

As to `CCN(CC)N=O`, the Potency entry in assay [1] and in assay [2] was “inactive” each time.

In the case of `CN1CCN(C(=O)O[C@H]2c3nccnc3C(=O)N2c2ccc(Cl)cn2)CC1`, the Potency result in assay [1] and in assay [2] was “inactive” in each case.

`Oc1ccc2[nH]cc(CCCCN3CC=C(c4ccccc4)CC3)c2c1`: the Potency entry in assay [1] and in assay [2] was “inactive” each time.

On to `CN(C)CCO`, for which the Potency entry in assay [1] and in assay [2] was “inactive” in each case.

Take `CCCN(CCC)N=O`: the Potency entry in assay [1] and in assay [2] was “inactive” each time.

Regarding `C1CCC(NC2CCCCC2)CC1`, the Potency entry in assay [1] and in assay [2] was “inactive” throughout.

For the compound `CCOC(=O)N(C)N=O`, the Potency entry in assay [1] and in assay [2] was “inactive” each time.

In the case of `ClC(Br)Br`, the Potency entry in assay [1] and in assay [2] was “inactive” throughout.

Regarding `CC(=NC#N)N(C)Cc1ccc(Cl)nc1`, the Potency result in assay [1] and in assay [2] was “inactive” throughout.

Turning to `CC(C)OC(=O)Nc1cccc(Cl)c1`, the Potency result in assay [1] and in assay [2] was “inactive” each time.

As to `CCC1(c2ccccc2)C(=O)N(COC)C(=O)N(COC)C1=O`, the Potency entry in assay [1] and in assay [2] was “inactive” in each case.

`CC1(C)C(C=C(Cl)Cl)C1C(=O)OC(C#N)c1cccc(Oc2ccccc2)c1` (stereo not drawn): the Potency entry in assay [1] and in assay [2] was “inactive” each time.

Regarding `CNC(=O)CSP(=S)(OC)OC`, the Potency result in assay [1] and in assay [2] was “inactive” each time.

Consider `CNC(=O)Oc1cccc2c1OC(C)(C)C2`, for which the Potency entry in assay [1] and in assay [2] was “inactive” in each case.

In the case of `Cc1ccccc1O`, the Potency entry in assay [1] and in assay [2] was “inactive” throughout.

Take `O=[N+]([O-])c1ccc2ccc3cccc4ccc1c2c34`: the Potency result in assay [1] and in assay [2] was “inactive” throughout.

As to `COc1ccc(O)c(C(C)(C)C)c1`, the Potency entry in assay [1] and in assay [2] was “inactive” throughout.

In the case of `Clc1ccc(C(Cl)(Cl)Cl)cc1`, the Potency entry in assay [1] and in assay [2] was “inactive” in each case.

`CC(Oc1ccc(Oc2ncc(C(F)(F)F)cc2Cl)cc1)C(=O)O` (stereo not drawn): the Potency result in assay [1] and in assay [2] was “inactive” each time.

`Cc1c(Cl)c(=O)oc2cc(OP(=O)(OCCCl)OCCCl)ccc12`: the Potency entry in assay [1] and in assay [2] was “inactive” each time.

With `O=C(NC(=O)c1c(F)cccc1F)Nc1ccc(Oc2ccc(C(F)(F)F)cc2Cl)cc1F`, the Potency entry in assay [1] and in assay [2] was “inactive” each time.

On to `CC(C)(C)c1cc(O)ccc1O`, for which the Potency result in assay [1] and in assay [2] was “inactive” each time.

As for `COc1ccc(C(=O)N2CCCC2=O)cc1`, the Potency result in assay [1] and in assay [2] was “inactive” throughout.

For `NC(=O)C(Cl)(Cl)Cl`, the Potency result in assay [1] and in assay [2] was “inactive” in each case.

As to `Oc1ccc(-c2ccccc2)cc1`, the Potency entry in assay [1] and in assay [2] was “inactive” each time.

In the case of `O=[N+]([O-])c1ccc(Cl)c(Cl)c1Cl`, the Potency entry in assay [1] and in assay [2] was “inactive” each time.

Consider `CC(=O)[O][Hg][c]1ccccc1`, for which the Potency in assay [1] was 12.1 µM (active) and 12.2 µM (active) and 16.8 µM (active); in assay [2], 10.8 µM (active) and 13.7 µM (active).
